# According to ChEMBL document CHEMBL3433997, “St. Jude Leishmania screening dataset” (2016):
# Columns and labels:
# Format in all cases: functional
# [1] = target: Solute carrier family 2, facilitated glucose transporter member 1 (Homo sapiens) (UniProt P11166); assay: ST_JUDE_LEISH: Cytotoxicity at 2uM final concentration against transgenic Leishmania Mexicana promastigotes LmGLUT1 that are glucose transport deficient and complemented with the human glucose transporter GLUT1. Activity is measured by DNA content using SYBR green in vitro
# Solute carrier family 2, facilitated glucose transporter member 1 (Homo sapiens), sequence (P11166 whole entry): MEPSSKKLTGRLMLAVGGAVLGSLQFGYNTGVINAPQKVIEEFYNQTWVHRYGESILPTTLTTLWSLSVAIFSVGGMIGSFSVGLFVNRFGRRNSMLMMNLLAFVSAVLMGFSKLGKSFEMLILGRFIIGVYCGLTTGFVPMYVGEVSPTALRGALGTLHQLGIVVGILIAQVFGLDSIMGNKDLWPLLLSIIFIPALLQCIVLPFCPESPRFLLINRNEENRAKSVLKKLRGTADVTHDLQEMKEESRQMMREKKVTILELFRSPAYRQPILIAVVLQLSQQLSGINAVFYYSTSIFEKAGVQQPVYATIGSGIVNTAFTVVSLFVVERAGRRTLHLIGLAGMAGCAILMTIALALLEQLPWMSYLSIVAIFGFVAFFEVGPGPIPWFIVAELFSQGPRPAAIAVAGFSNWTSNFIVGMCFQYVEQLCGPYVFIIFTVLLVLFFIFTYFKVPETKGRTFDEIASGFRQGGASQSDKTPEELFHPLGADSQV
# [2] = target: Hexose transporter 1 (Plasmodium falciparum) (UniProt O97467); assay: ST_JUDE_LEISH: Cytotoxicity at 2uM final concentration against transgenic Leishmania Mexicana promastigotes LmPfHT that are glucose transport deficient and complemented with the Plasmodium falciparum hexose transporter. Activity is measured by DNA content using SYBR green in vitro
# [3] = target: Glucose transporter (Leishmania mexicana) (UniProt O61059); assay: ST_JUDE_LEISH: Cytotoxicity at 2uM final concentration against transgenic Leishmania Mexicana promastigotes LmGT2 that are glucose transport deficient and complemented with the L. Mexicana glucose transporter 2. Activity is measured by DNA content using SYBR green in vitro
Compound,inhibition [1],inhibition [2],inhibition [3]
OC(c1ccccc1)C1CN(Cc2ccccc2)CCC1(O)c1ccccc1 (stereo not given),8.06%,7.93%,7%
CCN(CC)CCCN(C(=O)Nc1ccc(C#N)cc1)c1nc(-c2ccc(F)cc2)cs1,-0.54%,2.42%,-0.41%
CC(C)c1cccc(C(C)C)c1NC(=O)NNC(=O)c1ccc(CCN2CCC(c3nc(COCC(F)(F)F)c(-c4ccc(F)cc4)o3)CC2)cc1,10.8%,11.4%,12.7%
COc1ccccc1/C=C/C(=O)NC1CCC(CCN2CCc3ccc(-c4cc(C)no4)cc3CC2)CC1 (stereo not given),3.11%,1.2%,9.56%
COc1ccc2nccc(N3C[C@H]4C[C@@H]3CN4CCNCc3ccc4c(n3)NC(=O)CS4)c2n1,-0.98%,0.1%,-1.32%
O=C(CNc1ccc(Cl)c(S(=O)(=O)N2CCCC2)c1)Nc1ccc(Br)cc1F,-2.34%,1.47%,1.03%
O=C(NCc1ccc(Cl)c(Cl)c1)c1ccc(-c2nc3cc(F)c(F)cc3[nH]2)cc1,0.21%,0.14%,-0.73%
Cc1nnsc1C(=O)Nc1cccc(-c2ccc(-c3nc4cc(F)ccc4[nH]3)s2)c1,1.06%,0.37%,-2.44%
CC1CCCCN1S(=O)(=O)c1ccc(NC(=O)c2cc(-c3ccccc3O)n[nH]2)cc1 (stereo not given),1.2%,1.81%,-1.06%
CN1CCC(NCc2cccc(-c3ccc(S(=O)(=O)NCCN4CCCC4)s3)c2)CC1,4.8%,5.43%,0.76%
Cc1cc(N[C@@H](Cc2ccccc2)C(=O)NC2CCCC2)nc(NCCOc2ccccc2)n1,1.41%,-1.48%,2.19%
O=C(/C=C/c1ccc(Cl)c(Cl)c1)NCCCCCN1CCC(NC(=O)Nc2cccc(Cl)c2)CC1,3.22%,4.71%,3.33%
O=C(NC(CCCN1CCC(c2ccccc2)CC1)c1ccc(Cl)c(Cl)c1)c1cc(C(F)(F)F)cc(C(F)(F)F)c1 (stereo not given),2.06%,1.99%,1.89%
Cc1cccc2nc(-c3cccc(-c4ccc(NC(=O)NC(C)C)cc4)c3)[nH]c12,0%,2.42%,-0.9%
Cn1cnc2c(Nc3ccncc3)nc(-c3ccc(OC(F)(F)F)cc3)nc21,2.51%,1.84%,2.19%
CN(C)c1ccc(NC(=O)Nc2ccnc3ccc(Br)cc23)cc1,2.25%,3.91%,0.43%
COc1cccc(OC2CCN(C(=O)c3cc(C(C)(C)C)nn3Cc3ccccc3)CC2)c1,1.4%,0.53%,1.38%
CCNc1cc(C)nc(Nc2ccc(NC(=O)Cc3ccc(OC)cc3)cc2)n1,10.8%,10.1%,4.74%
CCCCN(Cc1cc(Cl)c(OCC)c(OC)c1)c1ccc(C(O)(C(F)(F)F)C(F)(F)F)cc1,-0.54%,-0.97%,-2.65%
COc1ccc(Br)cc1/C=C/C(=O)Nc1cccc(C2CCCN(C)C2)c1 (stereo not given),6.13%,5.55%,7.45%
OC(CN1c2ccccc2Sc2ccccc21)CN(C1CCCCC1)C1CCCCC1 (stereo not given),6.08%,6.38%,3.8%
CC(O)C1CCCCN1C(=O)c1cccc(-c2cccc(-c3nc4ccccc4[nH]3)c2)c1 (stereo not given),0.78%,0.15%,-0.24%
O=C(NCCCCN1CCC(c2cccc3ccccc23)CC1)c1ccc(-c2ccc(C(F)(F)F)cn2)cc1,2.62%,3.84%,1.69%
FC(F)(F)c1ccc2[nH]c(-c3cccc(-c4ccc(CNCCc5ccncc5)cc4)c3)nc2c1,1.9%,0.52%,-0.21%

Compound,inhibition [1],inhibition [2],inhibition [3]
O=C(N[C@@H](Cc1ccccc1)C(=O)NC1CCCCCC1)c1ccc(O)c(-c2ccc(Cl)c(Cl)c2)c1,3.99%,3.77%,3.08%
CCCCC(CC)CN1C(=O)C(c2ccccc2)(c2ccccc2)N=C1N (stereo not given),-0.17%,0.02%,2.42%
CC(Cc1ccc(Cl)cc1)Nc1nc(NC2CCCC2)nc(N2CCC(C#N)(c3ccccc3)CC2)n1 (stereo not given),8.45%,5.49%,-0.98%
O=C(Nc1ccc(-c2ccc(-c3nc4cc(C(F)(F)F)ccc4[nH]3)s2)cc1)c1ccoc1,0.13%,-0.79%,-1.02%
c1ccc2c(Nc3ccc(OCCOCCOc4ccc(Nc5c6ccccc6nc6ccccc56)cc4)cc3)c3ccccc3nc2c1,-2.9%,-1.87%,4.94%
CCCCCCNC(=O)C1Cc2c([nH]c3cc(Cl)ccc23)C2(CCN(CCC)CC2)N1 (stereo not given),3.28%,2.13%,2.32%
CCc1c(C)nc(-n2nc(C)cc2NC(=O)c2cccc3ccccc23)[nH]c1=O,-3.49%,-1.41%,3.73%
CN(C)CCCNCCS(=O)(=O)c1cccc(Nc2ccc(-c3cccc(N(C)C)c3)cn2)c1,1.72%,1.88%,1.78%
Cc1ccccc1CNc1noc(-c2c(-c3ccccc3)noc2C)n1,-2.97%,2.16%,6.28%
CC(=O)Nc1ncc(C(=O)Nc2ccc(-c3cccc(-c4nc5cc(F)ccc5[nH]4)c3)cc2)s1,6.62%,7%,6.95%
Cc1ccc2nc(C)cc(N/N=C/c3ccc([N+](=O)[O-])o3)c2c1,14.9%,12.8%,9.98%
Cc1cc(C(F)(F)F)n2nc(C(=O)N(Cc3cncn3Cc3cccc(F)c3)CC3CC3)cc2n1,-0.1%,-0.07%,2.14%
CC(C)(CN)c1cc(-c2ccc(Cl)c(O)c2)c(-c2ccncc2)o1,0.01%,3.22%,1.62%
c1cc(-c2ccc(CNC3CCOCC3)cc2)cc(-c2nc3ccccc3[nH]2)c1,-0.19%,1.26%,-2.46%
CC(Cc1ccc(CNC(=O)NCc2ccc(CC(C)NCCc3cccc(Cl)c3)cc2)cc1)NCCc1cccc(Cl)c1 (stereo not given),82.9%,79%,18.9%
COc1cccc(-c2cc(C(=O)NC3CCC(N4CCC(c5ccccc5C)CC4)CC3)[nH]n2)c1 (stereo not given),6.55%,14.6%,5.13%
Oc1ccc2[nH]c(-c3cccc(F)c3)nc2c1CNCc1ccccc1,9.11%,3.29%,2.86%
COc1ccc(C(=O)N2CCC(C(=O)NC(C)c3ccc(-n4ccnc4)cc3)CC2)c2ccccc12 (stereo not given),-1.06%,-0.1%,-0.59%
COc1ccc2ncc(F)c(CCN3CC(O)C(CNCc4ccccc4)C3)c2n1 (stereo not given),7.65%,5.1%,4.78%
O=C(/C=C/c1ccc(Cl)c(Cl)c1)NCCCCCN1CCC(CCNC(=O)/C=C/c2cc(C(F)(F)F)ccc2F)CC1,-4.09%,-2.42%,2.28%
Oc1ccc2ncnc(Nc3ccc(OCc4cccc(F)c4)c(Cl)c3)c2c1,-2.81%,-0.64%,-1.78%
NCc1ccc(-c2ccc3c(N)nccc3c2)cc1,-3.43%,0.57%,0.41%
CC(=O)N1CCN(c2ccc(NC(=O)c3oc(-c4ccccc4)nc3C(F)(F)F)cn2)CC1,1.92%,1.42%,1.05%
CCOC(=O)c1sc(C(C)Nc2ccccc2)nc1-c1ccccc1 (stereo not given),0.89%,-0.3%,-1.6%

Compound,inhibition [1],inhibition [2],inhibition [3]
Cc1cc(Cl)ccc1NC(=O)NCCCCCN1CCC(c2c[nH]c3ccccc23)CC1,11.4%,14.9%,10.4%
O=C(N[C@H]1CCN(Cc2ccc(OCCN3CCCC3)c(Cl)c2)C1)c1ccc(Cl)c(Cl)c1,8.03%,16.6%,6.8%
OC(CNC1CCCCC1)Cn1c2ccccc2c2ccccc21 (stereo not given),9.36%,7.72%,3.35%
COCCn1c(-c2cccc(Cl)c2)nn(-c2ccc([N+](=O)[O-])cc2Cl)c1=S,4.03%,6.65%,7.62%
c1cc(-c2ccc(CN3CCCCC3)cc2)cc(-c2nc3ccccc3[nH]2)c1,1.85%,0.49%,0.96%
Cc1ccc(C(=O)NCC2CCN(c3ccc(C(F)(F)F)cc3NC(=O)c3ccco3)CC2)cn1,2.76%,-2.99%,3.12%
O=C(Nc1ccc(Oc2cccnc2)cc1)C1CCN(Cc2cc(Cl)ccc2O)CC1,2.3%,4.55%,1.47%
O=C(/C=C/c1ccc(F)cc1)NC1CCC(CCN2CCc3ccccc3CC2)CC1 (stereo not given),7.03%,5.64%,2.76%
O=S(=O)(NC1=NCCC1)c1cccc(Nc2nc(C(F)(F)F)nc3ccccc23)c1,-1.06%,-1.27%,-3.08%
CN1CCN(CC(=O)Nc2ccc(-c3ccc(-c4nc5cc(C(F)(F)F)ccc5[nH]4)s3)cc2)CC1,-0.05%,1.22%,1.13%
O=C(NC1CCN(CCC(NC(=O)c2ccccc2)c2ccc(Cl)c(Cl)c2)CC1)c1ccc(Cl)cc1 (stereo not given),3.39%,2.33%,1.88%
O=C(NCc1ccccc1)c1ncn(CCCN2CCC(N3CCCC3)CC2)c1-c1ccc(Cl)c(Cl)c1,-1.45%,-1.01%,-1.08%
O=C(/C=C/c1ccc(Cl)c(Cl)c1)NCCCCCN1CC[C@H](NC(=O)Nc2ccc(Oc3ccccc3)cc2)C1,-0.32%,-1.24%,1.17%
CCC[C@@H]([C@@H](CC1CCC(C)CC1)C(=O)N[C@@H](CCCCNC(=O)c1ccccn1)C(=O)Nc1nccs1)N(O)C=O (stereo not given in full),2.27%,4.29%,1.8%
CN(C)c1ccc(-c2csc(C(=O)NCC3CCN(Cc4cccc(C(F)(F)F)c4)C3)c2)cc1 (stereo not given),7.22%,6.1%,9.26%
CC=CC1CCNC(C(O)c2ccnc3ccc(OC)cc23)C1 (stereo not given),2.16%,2.5%,2.9%
CN1CCC(C(=O)Nc2ccc(-c3cccc(-c4nc5cc(F)ccc5[nH]4)c3)cc2)CC1,8.95%,9.27%,8.51%
COc1ccc2ncc(F)c([C@@H](O)CN3CCC(NCc4ccc5c(c4)NCCS5)CC3)c2n1,8.36%,8.01%,-5.06%
CCNc1cc(C(=O)N[C@@H](Cc2ccccc2)[C@H](O)CNCCc2ccccc2)cc(N2CCCC2=O)c1,0.28%,1.31%,0.88%
COc1ccccc1CCNc1nc(C)cc(N[C@@H](Cc2ccccc2)C(=O)NCCOc2ccccc2)n1,1.72%,1.1%,-2.09%
CNC(=O)COC(=O)c1c2c(nc3ccccc13)C(=Cc1ccc3c(c1)OCO3)CCC2,1.88%,-1.19%,0.04%
COc1ccc(C=CC(=O)Nc2ccc(N3CCCC3)cc2)cc1,1.15%,-1.95%,-1%
